According to PubChem BioAssay (EPA / NIEHS):
Records with an inconclusive call do not appear. Calls of active or inactive are those of the source. The calls were made as follows: active = hit-call score of the fitted dose curve at least 0.9, where 1 is the maximum; inconclusive = response in the unintended direction; inactive = score below 0.9.

experiment: ATG_M_32_TRANS: Attagene TRANS-FACTORIAL HepG2 Assay for M32 Transcription Factor (Internal Marker) (AID 2282984); details: HepG2 Attagene TRANS M32 internal marker reporter
Procedure: ATG_TRANS is a cell-based, multiplexed-readout assay that uses HepG2, a human liver cell line, with measurements taken at 24 hours after chemical dosing in a 24-well plate.ATG_M_32_TRANS is one of 30 assay component(s) measured or calculated from the ATG_TRANS assay. It is designed to make measurements of mRNA induction, a form of inducible reporter, as detected with fluorescence intensity signals by Reverse transcription polymerase chain reaction (RT-PCR) and Capillary electrophoresis technology.Data from the assay component ATG_M_32_TRANS was analyzed into 1 assay endpoint. This assay endpoint, ATG_M_32_TRANS, was analyzed in the positive analysis fitting direction relative to DMSO as the negative control and baseline of activity. Using a type of inducible reporter, measures of mRNA for gain-of-signal activity can be used to understand the background control at the transcription factor-level as they relate to the gene . Furthermore, this assay endpoint can be referred to as a secondary readout, because this assay has produced multiple assay endpoints where this one serves a background control function. To generalize the intended target to other relatable targets, this assay endpoint is annotated to the background measurement intended target family, where the subfamily is internal marker.
Human liver HepG2 cells are transiently transfected with multiple reporter transcription units (MRTUs) in 6-well plates using FuGene 6 reagent (Roche; 3 ml FuGene/1 mg DNA). The MRTU constructs are regulated by a cis-regulating element (promoter). […] A major difference between the CIS and TRANS system is that in CIS activities of endogenous TFs are measured, whereas the TRANS assay evaluates changes in activities of exogenous, chimeric NR-Gal4 proteins. […] At the end of 24 hour incubation, total RNA was isolated using TriZol reagent (Invitrogen). The isolated RNA is then reverse-transcribed using oligo(dT) primer and Mo-MLV reverse transcriptase (Invitrogen) with DNAse I (Ambion) treatment for 30 min. The one-tenth of the produced cDNA was amplified by PCR using Taq DNA polymerase (Invitrogen) and two reporter sequence-specific primers. The PCR products were fluorescently labeled by primer extension with 6-arboxyfluorescein (6-FAM) 5'-labeled reporter sequence-specific primer (2 min at 95 C, 20 s at 68 C and 10 min at 72 C) and these products were digested with 5U of HpaI (New England Biolabs) for 2h at 37 C. The fragments were purified using Qiaquick PCR columns (Qiagen), analyzed on an ABI 3130xL genetic analyzer (Applied Biosystems) with peak positions identified by using a set of X-rhodamine (ROX)-labeled MapMarker1000 molecular weight standards (BioVentures). The raw capillary electrophoresis data was processed using Attagraph software (Attagene).

outcome, inactive:
CCc1ccc(C=O)cc1
CCCCCCCCC
CC(C)(Oc1ccc(CCNC(=O)c2ccc(Cl)cc2)cc1)C(=O)O
CCC(C)CCCC(C)(C)O (stereo not given)
COC(=O)OC
Sc1nc(S)nc(S)n1
CCCCCCCCCCCCCCCC(=O)OC[C@H](O)[C@H]1OC(=O)C(O)=C1O
CC(C)=CCCC(C)CC=O (stereo not given)
CC(C)CCCCCCCOC(=O)c1ccc(C(=O)OCCCCCCCC(C)C)c(C(=O)OCCCCCCCC(C)C)c1
Clc1ccc(Cl)c(Cl)c1Cl
O=C(O)CN(CCN(CC(=O)O)CC(=O)O)CCN(CC(=O)O)CC(=O)O
O=C1OC2(c3cc(Br)c(O)c(Br)c3Oc3c2cc(Br)c(O)c3Br)c2c(Cl)c(Cl)c(Cl)c(Cl)c21
N#Cc1ccccc1
CC(=O)OCCOC(C)=O
CC(C)(C#N)c1cc(Cn2cncn2)cc(C(C)(C)C#N)c1
CN(CCOc1ccc(CC2SC(=O)NC2=O)cc1)c1ccccn1 (stereo not given)
Nc1cc(N)cc(C(=O)O)c1
CCC(C)(O)CCC=C(C)C (stereo not given)
O=C[C@@H](O)[C@H](O)[C@H](O)CO
CCCCC(CC)COC(=O)/C=C\C(=O)OCC(CC)CCCC (stereo not given)
OCc1cccnc1
C=CC(C)(CCC=C(C)C)OC=O (stereo not given)
COc1ccc(Cl)cc1C
O=C(O)COCCN1CCN(C(c2ccccc2)c2ccc(Cl)cc2)CC1 (stereo not given)
O=C(OCc1ccccc1)C(=O)OCc1ccccc1
Cc1ccccc1C=O
CC(CC(C)(C)C)CC(C)(C)CC(C)(C)C (stereo not given)
Nc1ccc(F)c([N+](=O)[O-])c1
O=C(O)c1cccc([N+](=O)[O-])c1
O=Cc1ccc(Cl)c([N+](=O)[O-])c1
O=Nc1ccc(Nc2ccccc2)cc1
C=CCOc1nc(OCC=C)nc(OCC=C)n1
O=C(COc1ccc(Cl)cc1)N1CCN(Cc2ccc3c(c2)OCO3)CC1
CCCCCCOC(=O)CC
Nc1cccc(S(=O)(=O)c2cccc(N)c2)c1
O=c1oc(=O)c2cc3c(=O)oc(=O)c3cc12
Nc1cc([N+](=O)[O-])ccc1O
CC1(C)C(=O)N(Br)C(=O)N1Cl
CCCCCCCCCCN
CCCCCCCCCOC(C)=O
